{"source": "paper PMC11006913", "test_in_all_cases": "PBM; 200 nM protein, PBS", "conditions_in_all_cases": "dsDNA, one strand shown", "key": {"HOXB4 [1]": {"target": "HOXB4 (Homo sapiens, UniProt P17483 148-234)", "sequence (P17483 148-234)": "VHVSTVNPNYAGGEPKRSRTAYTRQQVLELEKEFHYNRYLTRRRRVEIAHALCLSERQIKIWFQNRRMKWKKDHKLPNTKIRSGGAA"}, "HOXC9 [2]": {"target": "HOXC9 (Homo sapiens, UniProt P31274 178-260, K195R)", "sequence (P31274 178-260 K195R)": "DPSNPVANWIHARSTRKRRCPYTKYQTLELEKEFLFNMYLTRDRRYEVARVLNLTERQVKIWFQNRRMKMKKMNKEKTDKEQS"}, "HOXB4 [3]": {"target": "HOXB4 (Homo sapiens, UniProt P17483 148-234, V174I)", "sequence (P17483 148-234 V174I)": "as the sequence (P17483 148-234) above, with V27I counted along it"}, "HOXC9 [4]": {"target": "HOXC9 (Homo sapiens, UniProt P31274 178-260)", "sequence (P31274 178-260)": "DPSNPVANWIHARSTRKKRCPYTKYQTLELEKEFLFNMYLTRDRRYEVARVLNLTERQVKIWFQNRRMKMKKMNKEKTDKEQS"}, "HOXC9 [5]": {"target": "HOXC9 (Homo sapiens, UniProt P31274 178-260, R193K)", "sequence (P31274 178-260 R193K)": "as the sequence (P31274 178-260) above, with R16K counted along it"}, "HOXC9 [6]": {"target": "HOXC9 (Homo sapiens, UniProt P31274 178-260, R222W)", "sequence (P31274 178-260 R222W)": "as the sequence (P31274 178-260) above, with R45W counted along it"}, "HOXA4 [7]": {"target": "HOXA4 (Homo sapiens, UniProt Q00056 201-287, W262R)", "sequence (Q00056 201-287 W262R)": "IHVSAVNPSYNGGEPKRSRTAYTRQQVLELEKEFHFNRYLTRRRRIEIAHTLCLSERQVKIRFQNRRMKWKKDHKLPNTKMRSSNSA"}, "HOXA4 [8]": {"target": "HOXA4 (Homo sapiens, UniProt Q00056 201-287, R217L)", "sequence (Q00056 201-287 R217L)": "as the sequence (Q00056 201-287 W262R) above, with R17L, R62W counted along it"}, "HOXA4 [9]": {"target": "HOXA4 (Homo sapiens, UniProt Q00056 201-287)", "sequence (Q00056 201-287)": "as the sequence (Q00056 201-287 W262R) above, with R62W counted along it"}, "HOXA4 [10]": {"target": "HOXA4 (Homo sapiens, UniProt Q00056 201-287, W262F)", "sequence (Q00056 201-287 W262F)": "as the sequence (Q00056 201-287 W262R) above, with R62F counted along it"}, "HOXA2 [11]": {"target": "HOXA2 (Homo sapiens, UniProt O43364 129-215, R185T)", "sequence (O43364 129-215 R185T)": "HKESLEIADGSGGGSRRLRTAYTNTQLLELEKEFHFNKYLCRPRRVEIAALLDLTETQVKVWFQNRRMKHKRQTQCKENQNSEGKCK"}, "HOXA2 [12]": {"target": "HOXA2 (Homo sapiens, UniProt O43364 129-215, R185K)", "sequence (O43364 129-215 R185K)": "as the sequence (O43364 129-215 R185T) above, with T57K counted along it"}, "VAX1 [13]": {"target": "VAX1 (Homo sapiens, UniProt Q5SQQ9 86-172)", "sequence (Q5SQQ9 86-172)": "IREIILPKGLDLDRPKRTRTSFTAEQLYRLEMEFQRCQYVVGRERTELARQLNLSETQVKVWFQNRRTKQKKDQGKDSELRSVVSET"}, "VAX1 [14]": {"target": "VAX1 (Homo sapiens, UniProt Q5SQQ9 86-172, T142I)", "sequence (Q5SQQ9 86-172 T142I)": "as the sequence (Q5SQQ9 86-172) above, with T57I counted along it"}, "HOXA2 [15]": {"target": "HOXA2 (Homo sapiens, UniProt O43364 129-215, Y150S)", "sequence (O43364 129-215 Y150S)": "as the sequence (O43364 129-215 R185T) above, with Y22S, T57R counted along it"}, "HOXA2 [16]": {"target": "HOXA2 (Homo sapiens, UniProt O43364 129-215)", "sequence (O43364 129-215)": "as the sequence (O43364 129-215 R185T) above, with T57R counted along it"}, "VAX1 [17]": {"target": "VAX1 (Homo sapiens, UniProt Q5SQQ9 86-172, K157R)", "sequence (Q5SQQ9 86-172 K157R)": "as the sequence (Q5SQQ9 86-172) above, with K72R counted along it"}, "ALX4 [18]": {"target": "ALX4 (Homo sapiens, UniProt Q9H161 200-286)", "sequence (Q9H161 200-286)": "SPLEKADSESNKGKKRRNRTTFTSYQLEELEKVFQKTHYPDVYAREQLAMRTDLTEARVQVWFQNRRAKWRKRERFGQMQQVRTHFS"}, "PRRX1 [19]": {"target": "PRRX1 (Homo sapiens, UniProt P54821 80-166, F113S)", "sequence (P54821 80-166 F113S)": "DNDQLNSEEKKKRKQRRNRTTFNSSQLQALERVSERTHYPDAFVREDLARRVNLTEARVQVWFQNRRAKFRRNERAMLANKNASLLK"}, "ALX4 [20]": {"target": "ALX4 (Homo sapiens, UniProt Q9H161 200-286, Q225E)", "sequence (Q9H161 200-286 Q225E)": "as the sequence (Q9H161 200-286) above, with Q26E counted along it"}, "ALX3 [21]": {"target": "ALX3 (Homo sapiens, UniProt O95076 139-225, N203Q)", "sequence (O95076 139-225 N203Q)": "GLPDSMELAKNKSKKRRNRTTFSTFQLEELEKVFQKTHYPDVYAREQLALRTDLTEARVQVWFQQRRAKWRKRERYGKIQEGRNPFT"}, "ALX3 [22]": {"target": "ALX3 (Homo sapiens, UniProt O95076 139-225)", "sequence (O95076 139-225)": "as the sequence (O95076 139-225 N203Q) above, with Q65N counted along it"}, "ALX3 [23]": {"target": "ALX3 (Homo sapiens, UniProt O95076 139-225, L168Q)", "sequence (O95076 139-225 L168Q)": "as the sequence (O95076 139-225 N203Q) above, with L30Q, Q65N counted along it"}, "ALX3 [24]": {"target": "ALX3 (Homo sapiens, UniProt O95076 139-225, L168V)", "sequence (O95076 139-225 L168V)": "as the sequence (O95076 139-225 N203Q) above, with L30V, Q65N counted along it"}, "ALX3 [25]": {"target": "ALX3 (Homo sapiens, UniProt O95076 139-225, N203S)", "sequence (O95076 139-225 N203S)": "as the sequence (O95076 139-225 N203Q) above, with Q65S counted along it"}, "PRRX1 [26]": {"target": "PRRX1 (Homo sapiens, UniProt P54821 80-166)", "sequence (P54821 80-166)": "as the sequence (P54821 80-166 F113S) above, with S34F counted along it"}}, "data": [{"sequence": "CCTACCGC", "values": [{"measurement": "binding signal", "setting": "HOXB4 [1]", "value": "7.61 upbm affinity estimate (log intensity, higher = more binding, comparable within an allelic series)"}, {"measurement": "binding signal", "setting": "HOXC9 [2]", "value": "9.66 upbm affinity estimate (log intensity, higher = more binding, comparable within an allelic series)"}, {"measurement": "binding signal", "setting": "HOXB4 [3]", "value": "7.56 upbm affinity estimate (log intensity, higher = more binding, comparable within an allelic series)"}, {"measurement": "binding signal", "setting": "HOXC9 [4]", "value": "9.63 upbm affinity estimate (log intensity, higher = more binding, comparable within an allelic series)"}, {"measurement": "binding signal", "setting": "HOXC9 [5]", "value": "9.56 upbm affinity estimate (log intensity, higher = more binding, comparable within an allelic series)"}, {"measurement": "binding signal", "setting": "HOXC9 [6]", "value": "9.71 upbm affinity estimate (log intensity, higher = more binding, comparable within an allelic series)"}]}, {"sequence": "CGGCGGTC", "values": [{"measurement": "binding signal", "setting": "HOXB4 [1]", "value": "7.42 upbm affinity estimate (log intensity, higher = more binding, comparable within an allelic series)"}, {"measurement": "binding signal", "setting": "HOXA4 [7]", "value": "9.72 upbm affinity estimate (log intensity, higher = more binding, comparable within an allelic series)"}, {"measurement": "binding signal", "setting": "HOXA4 [8]", "value": "9.69 upbm affinity estimate (log intensity, higher = more binding, comparable within an allelic series)"}, {"measurement": "binding signal", "setting": "HOXB4 [3]", "value": "7.32 upbm affinity estimate (log intensity, higher = more binding, comparable within an allelic series)"}, {"measurement": "binding signal", "setting": "HOXA4 [9]", "value": "9.77 upbm affinity estimate (log intensity, higher = more binding, comparable within an allelic series)"}, {"measurement": "binding signal", "setting": "HOXA4 [10]", "value": "9.76 upbm affinity estimate (log intensity, higher = more binding, comparable within an allelic series)"}]}, {"sequence": "ATTCATTA", "values": [{"measurement": "binding signal", "setting": "HOXB4 [1]", "value": "13.1 upbm affinity estimate (log intensity, higher = more binding, comparable within an allelic series)"}, {"measurement": "binding signal", "setting": "HOXA4 [7]", "value": "10.5 upbm affinity estimate (log intensity, higher = more binding, comparable within an allelic series)"}, {"measurement": "binding signal", "setting": "HOXA4 [8]", "value": "12.1 upbm affinity estimate (log intensity, higher = more binding, comparable within an allelic series)"}, {"measurement": "binding signal", "setting": "HOXB4 [3]", "value": "13.7 upbm affinity estimate (log intensity, higher = more binding, comparable within an allelic series)"}, {"measurement": "binding signal", "setting": "HOXA4 [9]", "value": "13.7 upbm affinity estimate (log intensity, higher = more binding, comparable within an allelic series)"}, {"measurement": "binding signal", "setting": "HOXA4 [10]", "value": "11.6 upbm affinity estimate (log intensity, higher = more binding, comparable within an allelic series)"}]}, {"sequence": "GGTAATGA", "values": [{"measurement": "binding signal", "setting": "HOXB4 [1]", "value": "12.9 upbm affinity estimate (log intensity, higher = more binding, comparable within an allelic series)"}, {"measurement": "binding signal", "setting": "HOXA4 [7]", "value": "10.4 upbm affinity estimate (log intensity, higher = more binding, comparable within an allelic series)"}, {"measurement": "binding signal", "setting": "HOXA2 [11]", "value": "12.1 upbm affinity estimate (log intensity, higher = more binding, comparable within an allelic series)"}, {"measurement": "binding signal", "setting": "HOXA4 [8]", "value": "11.9 upbm affinity estimate (log intensity, higher = more binding, comparable within an allelic series)"}, {"measurement": "binding signal", "setting": "HOXB4 [3]", "value": "13.6 upbm affinity estimate (log intensity, higher = more binding, comparable within an allelic series)"}, {"measurement": "binding signal", "setting": "HOXA2 [12]", "value": "13 upbm affinity estimate (log intensity, higher = more binding, comparable within an allelic series)"}, {"measurement": "binding signal", "setting": "HOXA4 [9]", "value": "13.5 upbm affinity estimate (log intensity, higher = more binding, comparable within an allelic series)"}, {"measurement": "binding signal", "setting": "VAX1 [13]", "value": "12.8 upbm affinity estimate (log intensity, higher = more binding, comparable within an allelic series)"}, {"measurement": "binding signal", "setting": "VAX1 [14]", "value": "12.6 upbm affinity estimate (log intensity, higher = more binding, comparable within an allelic series)"}, {"measurement": "binding signal", "setting": "HOXA2 [15]", "value": "10.8 upbm affinity estimate (log intensity, higher = more binding, comparable within an allelic series)"}, {"measurement": "binding signal", "setting": "HOXA4 [10]", "value": "11.2 upbm affinity estimate (log intensity, higher = more binding, comparable within an allelic series)"}, {"measurement": "binding signal", "setting": "HOXA2 [16]", "value": "12.1 upbm affinity estimate (log intensity, higher = more binding, comparable within an allelic series)"}, {"measurement": "binding signal", "setting": "VAX1 [17]", "value": "12.5 upbm affinity estimate (log intensity, higher = more binding, comparable within an allelic series)"}]}, {"sequence": "CCCTTGCG", "values": [{"measurement": "binding signal", "setting": "HOXB4 [1]", "value": "7.39 upbm affinity estimate (log intensity, higher = more binding, comparable within an allelic series)"}, {"measurement": "binding signal", "setting": "HOXA4 [7]", "value": "9.76 upbm affinity estimate (log intensity, higher = more binding, comparable within an allelic series)"}, {"measurement": "binding signal", "setting": "ALX4 [18]", "value": "7.92 upbm affinity estimate (log intensity, higher = more binding, comparable within an allelic series)"}, {"measurement": "binding signal", "setting": "PRRX1 [19]", "value": "9.08 upbm affinity estimate (log intensity, higher = more binding, comparable within an allelic series)"}, {"measurement": "binding signal", "setting": "ALX4 [20]", "value": "7.92 upbm affinity estimate (log intensity, higher = more binding, comparable within an allelic series)"}, {"measurement": "binding signal", "setting": "HOXA4 [8]", "value": "9.77 upbm affinity estimate (log intensity, higher = more binding, comparable within an allelic series)"}, {"measurement": "binding signal", "setting": "HOXB4 [3]", "value": "7.32 upbm affinity estimate (log intensity, higher = more binding, comparable within an allelic series)"}, {"measurement": "binding signal", "setting": "ALX3 [21]", "value": "7.69 upbm affinity estimate (log intensity, higher = more binding, comparable within an allelic series)"}, {"measurement": "binding signal", "setting": "HOXA4 [9]", "value": "9.61 upbm affinity estimate (log intensity, higher = more binding, comparable within an allelic series)"}, {"measurement": "binding signal", "setting": "ALX3 [22]", "value": "7.65 upbm affinity estimate (log intensity, higher = more binding, comparable within an allelic series)"}, {"measurement": "binding signal", "setting": "ALX3 [23]", "value": "7.59 upbm affinity estimate (log intensity, higher = more binding, comparable within an allelic series)"}, {"measurement": "binding signal", "setting": "ALX3 [24]", "value": "7.6 upbm affinity estimate (log intensity, higher = more binding, comparable within an allelic series)"}, {"measurement": "binding signal", "setting": "HOXA4 [10]", "value": "9.81 upbm affinity estimate (log intensity, higher = more binding, comparable within an allelic series)"}, {"measurement": "binding signal", "setting": "ALX3 [25]", "value": "7.67 upbm affinity estimate (log intensity, higher = more binding, comparable within an allelic series)"}, {"measurement": "binding signal", "setting": "PRRX1 [26]", "value": "9.11 upbm affinity estimate (log intensity, higher = more binding, comparable within an allelic series)"}]}, {"sequence": "CGTGGCGC", "values": [{"measurement": "binding signal", "setting": "HOXB4 [1]", "value": "7.6 upbm affinity estimate (log intensity, higher = more binding, comparable within an allelic series)"}, {"measurement": "binding signal", "setting": "HOXC9 [2]", "value": "9.49 upbm affinity estimate (log intensity, higher = more binding, comparable within an allelic series)"}, {"measurement": "binding signal", "setting": "HOXB4 [3]", "value": "7.68 upbm affinity estimate (log intensity, higher = more binding, comparable within an allelic series)"}, {"measurement": "binding signal", "setting": "HOXC9 [4]", "value": "9.5 upbm affinity estimate (log intensity, higher = more binding, comparable within an allelic series)"}, {"measurement": "binding signal", "setting": "HOXC9 [5]", "value": "9.45 upbm affinity estimate (log intensity, higher = more binding, comparable within an allelic series)"}, {"measurement": "binding signal", "setting": "HOXC9 [6]", "value": "9.81 upbm affinity estimate (log intensity, higher = more binding, comparable within an allelic series)"}]}]}
